Measured values published in PubChem BioAssay (NCI).
About 83,000 compounds went through this panel and 20% of them were active in at least one assay; those are over-represented in the sample as a whole.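 Negative percent growth values reflect cell death: -40 means 40% of the cells present at the start died, and -100 means all died.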 Values without a mark were called inactive. Calls of active or inactive are those of the source. The calls were made as follows: active = growth percent below 10; inactive = the rest.

Key:
Assay in all cases: NCI-60 one-dose screen, 48 h (100 = growth as untreated, 0 = no growth, -100 = all killed)
Conditions in all cases: 10 µM unless noted
SK-MEL-2 melanoma = test system: SK-MEL-2 melanoma
EKVX NSCLC = test system: EKVX NSCLC
SN12C renal = test system: SN12C renal
UO-31 renal = test system: UO-31 renal
TK-10 renal = test system: TK-10 renal
CAKI-1 renal = test system: CAKI-1 renal
A498 renal = test system: A498 renal
CCRF-CEM leukemia = test system: CCRF-CEM leukemia
MOLT-4 leukemia = test system: MOLT-4 leukemia
SR leukemia = test system: SR leukemia
RPMI-8226 leukemia = test system: RPMI-8226 leukemia
OVCAR-8 ovarian = test system: OVCAR-8 ovarian
OVCAR-5 ovarian = test system: OVCAR-5 ovarian
OVCAR-4 ovarian = test system: OVCAR-4 ovarian
SK-OV-3 ovarian = test system: SK-OV-3 ovarian
IGROV1 ovarian = test system: IGROV1 ovarian
OVCAR-3 ovarian = test system: OVCAR-3 ovarian
HS 578T breast = test system: HS 578T breast
NCI/ADR-RES ovarian = test system: NCI/ADR-RES ovarian
ACHN renal = test system: ACHN renal

| SMILES | growth (SK-MEL-2 melanoma) | growth (EKVX NSCLC) | growth (SN12C renal) | growth (UO-31 renal) | growth (TK-10 renal) | growth (CAKI-1 renal) | growth (A498 renal) | growth (CCRF-CEM leukemia) | growth (MOLT-4 leukemia) | growth (SR leukemia) | growth (RPMI-8226 leukemia) | growth (OVCAR-8 ovarian) | growth (OVCAR-5 ovarian) | growth (OVCAR-4 ovarian) | growth (SK-OV-3 ovarian) | growth (IGROV1 ovarian) | growth (OVCAR-3 ovarian) | growth (HS 578T breast) | growth (NCI/ADR-RES ovarian) | growth (ACHN renal) |
| --- | --- | --- | --- | --- | --- | --- | --- | --- | --- | --- | --- | --- | --- | --- | --- | --- | --- | --- | --- | --- |
| Cc1nc2cc(O)c(O)cc2cc1Oc1ccc(NC(=O)Nc2ccc(Cl)c(Cl)c2)cc1 | 77.7% | 98.5% | 85.6% | 58.6% | 85.3% | 27.3% | 118% | 19.9% | 12.6% | 8.95% (active) | 75.7% | 47.7% | 122% | 67.7% | 44.9% | 67.1% | 67.9% | 105% | 59% | – |
| COc1ccc2c(c1)c(-c1nc(-c3c[nH]c4ncccc34)cs1)cn2CCCN1CCOCC1 | 11.4% | 57.8% | 52.7% | 11.9% | 51.5% | 28.8% | 27.8% | 13.1% | -1.04% (active) | 6.64% (active) | 0.661% (active) | 25.3% | 68.1% | 41.5% | 51.8% | – | 44% | 2.12% (active) | 43.4% | 14.5% |
| C#CC#CC#CC#CC#CC#CC#CC#CC[C@@H]1OC[C@@H](COC(=O)O[C@@H](C(=O)O[C@H]2C[C@@]3(O)[C@@H](OC(=O)c4ccccc4)[C@@H]4[C@]5(OC(C)=O)CO[C@@H]5C[C@H](O)[C@@]4(C)C(=O)[C@H](OC(C)=O)C(=C2C)C3(C)C)[C@@H](NC(=O)c2ccccc2)c2ccccc2)O1 | 105% | 35.2% | 21.4% | 35.2% | 123% | 81.3% | 52.9% | 6.05% (active) | 9.3% (active) | 3.63% (active) | 5.29% (active) | 94.7% | 5.15% (active) | 83.9% | 98.6% | 19.3% | 100% | 94.1% | 62.5% | – |
| Cc1ccc(-c2nc(-c3cn(C)c4ncccc34)cs2)cc1 | -14.6% [100 µM] (active) | -13.5% [100 µM] (active) | -13.1% [100 µM] (active) | 14.8% [100 µM] | -60% [100 µM] (active) | -22.9% [100 µM] (active) | -3.41% [100 µM] (active) | -4.89% [100 µM] (active) | 17.3% [100 µM] | 3.67% [100 µM] (active) | -7.33% [100 µM] (active) | -3.32% [100 µM] (active) | -5.34% [100 µM] (active) | -21.5% [100 µM] (active) | -33.7% [100 µM] (active) | -0.0952% [100 µM] (active) | -28.5% [100 µM] (active) | 13.7% [100 µM] | -24.9% [100 µM] (active) | – |
| COc1ccc2c(c1)/C(=N/c1n[nH]c(=S)s1)C(=O)N2 | 105% | 98.6% | 97.8% | 74.3% | 115% | 78.4% | 89.9% | 44.5% | 76.2% | 69.9% | 54.1% | 92.8% | 102% | 97.7% | 148% | 75.3% | 96.2% | 91.7% | 94% | – |
| CCS/C(Nc1ccccc1)=C(\C#N)C(=O)Nc1ccc(OC)cc1 | -0.335% (active) | 52.4% | 37.8% | 50% | 47.7% | 40.4% | 22.7% | 8.29% (active) | 10.1% | 6.62% (active) | 25.2% | 31.2% | 63.1% | 66.7% | 22.4% | 55.7% | -12.1% (active) | 27.4% | -0.669% (active) | – |
| O=C(NNC(=O)c1nc2cc(F)ccc2n2cccc12)c1cnccn1 | 67.1% | 29.2% | 40.2% | 33.3% | 62.7% | 27.9% | 19.9% | 17.1% | 15% | 21.4% | 41.3% | 24.2% | 68.3% | 28.4% | 42.1% | 35.6% | 30% | 67.8% | 20.8% | – |
| C=CCn1c(SCC(=O)Nc2ccc(/C(C)=N/O)cc2)nnc1-c1cc(-c2ccc(S(N)(=O)=O)cc2)nc2ccccc12 | 83.7% | 91.8% | 77.7% | 74.5% | 121% | 51.9% | 89.2% | 45.8% | 37.9% | 56.7% | 48.8% | 54.7% | 93.5% | 66.2% | 109% | – | 70.9% | 74.1% | 99% | 96.9% |
| NC(=O)c1c(NC(=O)c2cccs2)sc2c1CCC(=O)C2 | 81.6% | 69.6% | 44.9% | 28.8% | 59.8% | -1.29% (active) | 95% | 8.75% (active) | 13.6% | 5.54% (active) | -13.6% (active) | 21.2% | 22.2% | -6.38% (active) | 87.1% | 29.7% | 13% | 35.1% | 59.4% | – |
| CCCCCCCCCCCCCCCCCCOc1ccccc1CC(=O)NCC[N+]1(C)CCCCC1 | 64.5% | 89.1% | 33% | 76.2% | 42.1% | 79.3% | 66% | 17.1% | 9.62% (active) | 26.3% | 50.9% | 57.1% | 30% | 40.3% | 77% | -8.66% (active) | 46.5% | 61.8% | 104% | – |
| O=C(/C=C/c1ccc(Cl)cc1)c1cccc(OCCCOc2cccc(C(=O)/C=C/c3ccc(Cl)cc3)c2)c1 | 107% | 107% | 103% | 86.1% | 95.6% | 95.4% | 94.9% | 92.9% | 93.3% | 32.8% | -8.57% (active) | 99.3% | 113% | 91.7% | 100% | 108% | 95.4% | 106% | 105% | – |
| O=C1c2ccccc2C(=O)C1c1ccc(Br)cc1 | 106% | 95.6% | 95.3% | 82.6% | 125% | 82.8% | 85.5% | 75.6% | 101% | 97.3% | 82.9% | 102% | 107% | 98.8% | 111% | – | 116% | 99.3% | 91.9% | 97.1% |
| O=C1c2ccccc2C(=O)c2c1cc1c(c2[N+](=O)[O-])OCO1 | -30.8% (active) | 22.9% | 13.9% | -3.07% (active) | -14.8% (active) | 2.82% (active) | -44.9% (active) | 22.9% | 28.7% | 14.6% | 7.28% (active) | 14.4% | 9.69% (active) | 19.2% | -14.7% (active) | 5.43% (active) | -20.9% (active) | 6.81% (active) | -11.7% (active) | – |
| Cc1ccc(C)c2c(C)c(C(=O)Nc3cccc(-n4cccn4)c3)oc12 | 66.3% [50 µM] | 53.8% [50 µM] | 70% [50 µM] | 40.7% [50 µM] | 82.1% [50 µM] | 44.6% [50 µM] | 55.6% [50 µM] | 42.4% [50 µM] | 42.2% [50 µM] | 56.7% [50 µM] | 43.8% [50 µM] | 42.4% [50 µM] | 93.6% [50 µM] | 50.4% [50 µM] | 111% [50 µM] | 76.3% [50 µM] | 82% [50 µM] | 81.1% [50 µM] | 54.3% [50 µM] | – |
| COc1ccc2c(c1)c(/C(O)=C1\COC(=O)C1=O)cn2Cc1ccc(F)cc1 | 85.5% | 106% | 92.9% | 72.9% | 119% | 125% | 91.5% | 76.7% | 112% | 136% | 72.1% | 111% | 98% | 97.1% | 110% | – | 107% | 109% | 107% | 103% |
| CN(C)CCN1C(=O)c2cccc3c(/C=C/CN4C(=O)c5cccc6cccc(c56)C4=O)ccc(c23)C1=O | 104% | 109% | 79.9% | 72% | 121% | 91% | 81.4% | -44.1% (active) | 34.3% | -16.4% (active) | -31.4% (active) | -43.5% (active) | -69% (active) | -5.6% (active) | 109% | – | 114% | 82.6% | 24% | 72.7% |
